Assay outcomes from PubChem BioAssay.
PNC assembly inh – perinucleolar compartment assembly inhibition; PC3M PTB-GFP, PNC prevalence imaging, 16 h; hits give low values; activity change (PNC), negative = inhibition, % at 10 µM; 3.1% of 140,000 active; AID 2417;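 active means readout at or below -70, meaning at least 70% loss of cells showing the perinucleolar compartment, a nuclear body marking cancer cells; inconclusive means readout between -30 and a set limit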
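Compounds are pinned in duplicate onto adhered PC3M cells stably expressing GFP-tagged PTB and incubated 16 h at 37 C. Cells are then fixed, nuclei stained with Hoechst, and PNC-positive cells counted.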
HPGD inh – inhibitors of human 15-hydroxyprostaglandin dehydrogenase (HPGD). P15428. purified HPGD, NADH fluorescence kinetic, PGE2 substrate. Potency, µM, most hits filed as inhibitors. 4.3% of 150,000 active. AID 894
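NADH formation kinetics: reaction with 30 uM PGE2 and 1 mM NAD+ (final), 20 nM enzyme, Tris-HCl pH 8 with Tween 20, after 15 min compound preincubation at room temperature. Fluorescence change, last versus first of five reads.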
ALDH1A1 block – ALDH1A1 (human) enzyme inhibition; P00352; Purified ALDH1A1, NADH fluorescence, propionaldehyde substrate; Potency, µM (series often up to 75.3 µM), hits mostly inhibitors; 7.3% of 220,000 active; AID 1030
Target sequence (P00352 whole entry, looked up): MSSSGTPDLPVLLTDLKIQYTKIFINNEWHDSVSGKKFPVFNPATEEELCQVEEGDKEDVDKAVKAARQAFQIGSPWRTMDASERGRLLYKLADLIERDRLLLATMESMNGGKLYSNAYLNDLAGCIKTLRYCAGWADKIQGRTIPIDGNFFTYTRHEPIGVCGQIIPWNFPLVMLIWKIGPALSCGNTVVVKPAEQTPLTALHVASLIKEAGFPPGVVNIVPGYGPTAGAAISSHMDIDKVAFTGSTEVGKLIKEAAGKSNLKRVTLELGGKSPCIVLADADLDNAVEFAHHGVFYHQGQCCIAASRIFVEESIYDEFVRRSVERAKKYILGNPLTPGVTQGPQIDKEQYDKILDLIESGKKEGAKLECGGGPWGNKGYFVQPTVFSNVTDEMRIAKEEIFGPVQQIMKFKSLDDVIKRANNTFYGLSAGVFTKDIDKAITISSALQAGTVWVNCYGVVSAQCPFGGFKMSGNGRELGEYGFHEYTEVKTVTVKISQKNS
12-hLO inh – inhibitors of human 12-lipoxygenase (ALOX12) | P18054 | purified 12-hLO, xylenol orange hydroperoxide absorbance | Potency, µM (titrated, usually from 57.1 µM), actives largely listed as inhibitors | 0.12% of 150,000 active | AID 1452; active means well fitted inhibition curve with a large enough effect; inconclusive means small, poorly fitted or top-dose-only effect; further: nearly all actives have a fitted effect of over 55% in size
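Lipoxygenase turnover measured by absorbance at 573 and 405 nm after Fe-XO development. Human 12hLO 150 nM, arachidonate 40 uM, pH 7.0 Hepes buffer with detergent; 15 min compound preincubation, 30 min reaction.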
Lamin A splicing – LMNA splicing modulation; HeLa LMNA splicing GFP/RFP minigene ratio, 48 h; Potency, µM (series often up to 46.1 µM), hits mostly inhibitors; 0.01% of 200,000 active; AID 1487; active means well fitted inhibition curve with a large enough effect in the signal ratio, with a control signal flat, not every such curve was filed as active; inconclusive means small, poorly fitted or top-dose-only effect, or effect the other way, or a change in a side signal; the % refers to the signal ratio
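Read-out is the ratio of GFP to DsRed2 object intensity, acquired by 488 nm laser-scanning cytometry on HeLa lamin A-EGFP minigene reporter cells. Compound incubation 48 hrs at 37 °C in Opti-MEM with 2% FBS; DMSO 0.5% final.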
Hits are given with their value; - = inactive; ? = inconclusive; . = no result shown; ! = repeats disagree; [ ] = dose if it differs, or a comment. Sampled rows, rich in hits. Any-hit rate of the full collection: about 10%. Unless noted, the call rests on the fitted dose curve; in most records, active means well fitted inhibition curve with a large enough effect (not every such curve was filed as active); inconclusive means small, poorly fitted or top-dose-only effect, or another doubt; inactive means no such curve, though single readings can be large or run the other way.

SMILES	PNC assembly inh	HPGD inh	ALDH1A1 block	12-hLO inh	Lamin A splicing
C=CC[C@](C)(Nc1ccc(OC)cc1)C(=O)OCC	.	-	-	.	.
CCc1cccc(C)c1NC(=O)CN1C(=O)C2(SCC(=O)N2c2cccc(F)c2)c2ccccc21 (stereo unspecified)	.	.	.	.	-
O=C(NCCCN1CCCC1)c1ccc(Cn2c(=S)[nH]c3ccc(Br)cc3c2=O)cc1	.	.	22.4µM	.	-
CCCn1c2ccc(F)cc2c2nnc(SCCN(CC)CC)nc21	.	.	.	.	-
CCOC(=O)c1sc(=S)n(-c2ccccc2OC)c1N	-	?	3.2µM	-	-
COc1ccc(-n2c(C)nc3cc(C(=O)NCc4ccc5c(c4)OCO5)ccc32)cc1	-	-	-	-	-
CCOC(=O)CN1C(=O)C2(OCCCO2)c2ccccc21	-	-	8.9µM	-	?
COC(=O)c1cc(=O)c(O)c2c(O)c(O)ccc2c1	.	7.9µM	11µM	?	?
CCN1C(=O)/C(=C/C=C2/CCCN2C)OC1=S	.	.	2.8µM	.	.
CCOc1ccc(C2=CS/C(=C(\C#N)c3nnc4n3CCCCC4)N2CC)cc1	?	?	?	-	?
O=C(Nc1nccs1)c1ccc(COc2ccccc2Br)o1	-87.7	-	-	-	?
CC(C)(CCc1nc2ccccc2[nH]1)C(=O)O	.	-	-[13.5 µM]	-[11.4 µM]	.
NNC(=O)C1CC1c1ccccc1 (stereo unspecified)	-	.	4µM	-	-
Cc1cn([C@H]2C[C@H](O)[C@@H](COC(N)=O)O2)c(=O)[nH]c1=O	.	-	-[13.5 µM]	-[11.4 µM]	.
CC1=CC[C@@]2(CO)COC(c3ccccc3O)C1C2 (stereo partly specified)	.	-	?	.	.
Cc1nc(-c2ccc(-n3nncc3-c3ccco3)cc2)cs1	.	.	25µM	.	-
COc1ccc(N2C(=O)CC(N3CCCCC3)C2=O)cc1 (stereo unspecified)	.	.	18µM	.	.
CCOC(=O)CCc1c(C)nc(SCC(=O)O)c(C#N)c1C	-	-	25µM	-	-
COc1ccc(Nc2nccc(N(C)C)c2C#N)cc1	.	.	-	.	.
CCn1c(=O)cc(OCC(=O)Nc2ccc3c(c2)OCCO3)c2ccccc21	-	-	?	-	?
CCc1ccc(N2C(=O)c3sc4nnc(C)c(=O)n4c3C2=O)cc1	-	-	5µM	-	?
C=CCn1c(CSCc2ccccc2)nnc1SCC(=O)N1CCN(c2ccccc2)CC1	-	.	0.79µM	-	-
COc1ccc(CCNC(=O)C(=O)Nc2ccc(C)cc2)cc1OC	.	.	.	.	-
CCn1c(SCC(=O)N2CCN(c3ccccc3)CC2)nc2c(c1=O)SC(C)C2 (stereo unspecified)	-	-	2.2µM	-	-
COc1cc(C2c3c(oc4ccccc4c3=O)C(=O)N2Cc2ccncc2)ccc1O (stereo unspecified)	-	-	25.1µM	-	-
SMILES	PNC assembly inh	HPGD inh	ALDH1A1 block	12-hLO inh	Lamin A splicing
Oc1ccccc1C(=S)N1CCCCC1	-	14µM	?	-	-
CCC(c1nnnn1C1CCCC1)N1CCN(Cc2ccccc2)CC1 (stereo unspecified)	?	-	14µM	-	-
Cc1ccc(CC(=O)NC(C)CCc2ccccc2)cc1 (stereo unspecified)	?	-	-	-	-
O=C(O)C1C2C=CC(O2)C1C(=O)NCc1ccc(Cl)cc1 (stereo unspecified)	-131	-	-	-	-
CCOc1ccccc1OCCCOc1ccc(C)cc1Cl	-	.	-	-	-
O=C1C2C3C=CC(C2C(=O)N1c1cccc(O)c1)C1C2C(=O)N(c4cccc(O)c4)C(=O)C2C31 (stereo unspecified)	.	.	1.4µM	.	.
Cc1ccc(C(=O)N/N=C(\CC(C)C)c2ccccc2)cc1	-105	-	-	-	-
CCCCOc1ccc(-c2c(C(=O)Nc3ccccc3)c(C)[nH]c(=S)c2C#N)cc1	.	.	3.5µM	.	-
COc1cc([N+](=O)[O-])cc(/C=N/NC(=O)CC#N)c1O	.	.	14.1µM	.	-
